{"source": "PubChem BioAssay (NCI)", "assay_in_all_cases": "NCI-60 one-dose screen, 48 h (100 = growth as untreated, 0 = no growth, -100 = all killed)", "details_in_all_cases": "10 µM unless noted", "key": {"[1]": {"test_system": "HCT-15 colon"}, "[2]": {"test_system": "HT29 colon"}, "[3]": {"test_system": "SNB-75 CNS"}, "[4]": {"test_system": "SNB-19 CNS"}, "[5]": {"test_system": "U251 CNS"}, "[6]": {"test_system": "PC-3 prostate"}, "[7]": {"test_system": "UACC-62 melanoma"}, "[8]": {"test_system": "LOX IMVI melanoma"}, "[9]": {"test_system": "SK-MEL-28 melanoma"}, "[10]": {"test_system": "SK-MEL-5 melanoma"}}, "note": "The panel holds about 83,000 compounds, 20% with a hit somewhere; the sample as a whole holds those more often.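 Each cell line was grown in a 96-well plate and treated with one concentration of compound for 48 hours. Values below 10 were considered active.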 A number with no mark means an inactive call. Active and inactive are the calls of the source."}
{"smiles": "O=C(Cn1cc(CSc2nc3ccccc3o2)nn1)Nc1ccc(F)cc1F", "values": [{"measurement": "growth", "setting": "[1]", "result": 107, "unit": "%"}, {"measurement": "growth", "setting": "[2]", "result": 128, "unit": "%"}, {"measurement": "growth", "setting": "[3]", "result": 103, "unit": "%"}, {"measurement": "growth", "setting": "[4]", "result": 101, "unit": "%"}, {"measurement": "growth", "setting": "[5]", "result": 120, "unit": "%"}, {"measurement": "growth", "setting": "[6]", "result": 101, "unit": "%"}, {"measurement": "growth", "setting": "[7]", "result": 111, "unit": "%"}, {"measurement": "growth", "setting": "[8]", "result": 108, "unit": "%"}, {"measurement": "growth", "setting": "[9]", "result": 114, "unit": "%"}]}
{"smiles": "N#Cc1ccc2c(c1)C(=O)c1c-2n(CCCN)c(=O)c2cc([N+](=O)[O-])ccc12", "values": [{"measurement": "growth", "setting": "[1]", "result": "-90.8% (active)"}, {"measurement": "growth", "setting": "[2]", "result": "-100% (active)"}, {"measurement": "growth", "setting": "[3]", "result": "-100% (active)"}, {"measurement": "growth", "setting": "[4]", "result": "-85.1% (active)"}, {"measurement": "growth", "setting": "[5]", "result": "-100% (active)"}, {"measurement": "growth", "setting": "[6]", "result": "-74.4% (active)"}, {"measurement": "growth", "setting": "[7]", "result": "-100% (active)"}, {"measurement": "growth", "setting": "[8]", "result": "-100% (active)"}, {"measurement": "growth", "setting": "[9]", "result": "-100% (active)"}]}
{"smiles": "C#CCOc1cccc(Nc2ncnc3cc(NC(=O)C=C)ccc23)c1", "values": [{"measurement": "growth", "setting": "[1]", "result": "7.73% (active)"}, {"measurement": "growth", "setting": "[2]", "result": "1.75% (active)"}, {"measurement": "growth", "setting": "[3]", "result": 24.7, "unit": "%"}, {"measurement": "growth", "setting": "[4]", "result": 33.8, "unit": "%"}, {"measurement": "growth", "setting": "[5]", "result": 33.1, "unit": "%"}, {"measurement": "growth", "setting": "[6]", "result": 24.2, "unit": "%"}, {"measurement": "growth", "setting": "[7]", "result": "9.66% (active)"}, {"measurement": "growth", "setting": "[8]", "result": "3.54% (active)"}, {"measurement": "growth", "setting": "[9]", "result": 49, "unit": "%"}]}
{"smiles": "COCCNC(=O)Nc1ccc2nc(-c3cccs3)c(-c3cccs3)nc2c1", "values": [{"measurement": "growth", "setting": "[1]", "result": 90.9, "unit": "%"}, {"measurement": "growth", "setting": "[2]", "result": 87.8, "unit": "%"}, {"measurement": "growth", "setting": "[3]", "result": 81.6, "unit": "%"}, {"measurement": "growth", "setting": "[4]", "result": 95.5, "unit": "%"}, {"measurement": "growth", "setting": "[5]", "result": 96.7, "unit": "%"}, {"measurement": "growth", "setting": "[6]", "result": 79.2, "unit": "%"}, {"measurement": "growth", "setting": "[7]", "result": 85.1, "unit": "%"}, {"measurement": "growth", "setting": "[8]", "result": 82.8, "unit": "%"}, {"measurement": "growth", "setting": "[9]", "result": 96.7, "unit": "%"}]}
{"smiles": "CCN(CC)CCCCCNc1cc(OC(=O)c2ccc(Cl)cc2)cc2cccnc12", "values": [{"measurement": "growth", "setting": "[1]", "result": 97.7, "unit": "%"}, {"measurement": "growth", "setting": "[2]", "result": 87.6, "unit": "%"}, {"measurement": "growth", "setting": "[3]", "result": 89.5, "unit": "%"}, {"measurement": "growth", "setting": "[4]", "result": 103, "unit": "%"}, {"measurement": "growth", "setting": "[5]", "result": 105, "unit": "%"}, {"measurement": "growth", "setting": "[6]", "result": 88.8, "unit": "%"}, {"measurement": "growth", "setting": "[10]", "result": 105, "unit": "%"}, {"measurement": "growth", "setting": "[8]", "result": 106, "unit": "%"}, {"measurement": "growth", "setting": "[9]", "result": 116, "unit": "%"}]}
{"smiles": "Cc1cccc(CNc2c3ccccc3nc3ccccc23)c1", "values": [{"measurement": "growth", "setting": "[1]", "result": 15.9, "unit": "%"}, {"measurement": "growth", "setting": "[2]", "result": "5.15% (active)"}, {"measurement": "growth", "setting": "[3]", "result": 37, "unit": "%"}, {"measurement": "growth", "setting": "[4]", "result": 29.7, "unit": "%"}, {"measurement": "growth", "setting": "[5]", "result": 23.7, "unit": "%"}, {"measurement": "growth", "setting": "[6]", "result": 24.9, "unit": "%"}, {"measurement": "growth", "setting": "[7]", "result": 42.8, "unit": "%"}, {"measurement": "growth", "setting": "[8]", "result": "6.25% (active)"}, {"measurement": "growth", "setting": "[9]", "result": 58.8, "unit": "%"}]}
{"smiles": "COc1ccc(F)cc1/C=C/C(=O)/C=C(/C=C/c1cc(F)ccc1OC)OB(F)F", "values": [{"measurement": "growth", "setting": "[1]", "result": "9.21% (active)"}, {"measurement": "growth", "setting": "[2]", "result": 18, "unit": "%"}, {"measurement": "growth", "setting": "[3]", "result": 83.7, "unit": "%"}, {"measurement": "growth", "setting": "[4]", "result": 72.4, "unit": "%"}, {"measurement": "growth", "setting": "[5]", "result": 14, "unit": "%"}, {"measurement": "growth", "setting": "[6]", "result": 29, "unit": "%"}, {"measurement": "growth", "setting": "[7]", "result": 14.8, "unit": "%"}, {"measurement": "growth", "setting": "[8]", "result": "3.94% (active)"}]}
{"smiles": "CCCCNCCCCCNc1cc(OC)cc2cccnc12", "values": [{"measurement": "growth", "setting": "[1]", "result": 88.2, "unit": "%"}, {"measurement": "growth", "setting": "[2]", "result": 96, "unit": "%"}, {"measurement": "growth", "setting": "[3]", "result": 74.1, "unit": "%"}, {"measurement": "growth", "setting": "[4]", "result": 95.5, "unit": "%"}, {"measurement": "growth", "setting": "[5]", "result": 91.8, "unit": "%"}, {"measurement": "growth", "setting": "[6]", "result": 77.8, "unit": "%"}, {"measurement": "growth", "setting": "[7]", "result": 83.2, "unit": "%"}, {"measurement": "growth", "setting": "[8]", "result": 105, "unit": "%"}, {"measurement": "growth", "setting": "[9]", "result": 98.8, "unit": "%"}]}
{"smiles": "CSc1nnc(-c2cc3c([nH]c4ccccc43)c(-c3cccc(O)c3)n2)n1-c1ccccc1", "values": [{"measurement": "growth", "setting": "[1]", "result": 26.7, "unit": "%"}, {"measurement": "growth", "setting": "[2]", "result": 41.3, "unit": "%"}, {"measurement": "growth", "setting": "[4]", "result": 38.6, "unit": "%"}, {"measurement": "growth", "setting": "[5]", "result": 32.3, "unit": "%"}, {"measurement": "growth", "setting": "[6]", "result": 29.9, "unit": "%"}, {"measurement": "growth", "setting": "[10]", "result": 19.9, "unit": "%"}, {"measurement": "growth", "setting": "[7]", "result": 42.3, "unit": "%"}, {"measurement": "growth", "setting": "[8]", "result": 33.1, "unit": "%"}, {"measurement": "growth", "setting": "[9]", "result": 36.2, "unit": "%"}]}
{"smiles": "Cc1nc2sc(C(=O)Nc3cccc4ccccc34)c(N)c2cc1C(O)c1ccccc1", "note": "(centres undefined)", "values": [{"measurement": "growth", "setting": "[1]", "result": 13.1, "unit": "%"}, {"measurement": "growth", "setting": "[2]", "result": 10.5, "unit": "%"}, {"measurement": "growth", "setting": "[4]", "result": 26.2, "unit": "%"}, {"measurement": "growth", "setting": "[5]", "result": "1.5% (active)"}, {"measurement": "growth", "setting": "[6]", "result": 14.8, "unit": "%"}, {"measurement": "growth", "setting": "[10]", "result": "-53.1% (active)"}, {"measurement": "growth", "setting": "[7]", "result": 17.8, "unit": "%"}, {"measurement": "growth", "setting": "[8]", "result": 21.4, "unit": "%"}, {"measurement": "growth", "setting": "[9]", "result": 54.3, "unit": "%"}]}
{"smiles": "O=C1NC(=O)C(Cc2ccc(OCc3ccc(-c4ccc(Cl)cc4Cl)cc3)cc2)S1", "note": "(centres undefined)", "values": [{"measurement": "growth", "setting": "[1]", "result": 39.5, "unit": "%"}, {"measurement": "growth", "setting": "[2]", "result": 86.3, "unit": "%"}, {"measurement": "growth", "setting": "[4]", "result": 73.8, "unit": "%"}, {"measurement": "growth", "setting": "[5]", "result": 57.6, "unit": "%"}, {"measurement": "growth", "setting": "[6]", "result": 32.2, "unit": "%"}, {"measurement": "growth", "setting": "[10]", "result": "-28.4% (active)"}, {"measurement": "growth", "setting": "[7]", "result": 41.9, "unit": "%"}, {"measurement": "growth", "setting": "[8]", "result": 37.1, "unit": "%"}, {"measurement": "growth", "setting": "[9]", "result": 65.3, "unit": "%"}]}
{"smiles": "Cc1cc(N2CCCCC2)cc(C)c1-c1csc(NC(=O)c2ccncc2)n1", "values": [{"measurement": "growth", "setting": "[1]", "result": 80.5, "unit": "%"}, {"measurement": "growth", "setting": "[2]", "result": 69, "unit": "%"}, {"measurement": "growth", "setting": "[4]", "result": 59.8, "unit": "%"}, {"measurement": "growth", "setting": "[5]", "result": 63, "unit": "%"}, {"measurement": "growth", "setting": "[6]", "result": 48.1, "unit": "%"}, {"measurement": "growth", "setting": "[10]", "result": "-8.97% (active)"}, {"measurement": "growth", "setting": "[7]", "result": 45.1, "unit": "%"}, {"measurement": "growth", "setting": "[8]", "result": 47.1, "unit": "%"}, {"measurement": "growth", "setting": "[9]", "result": 64.9, "unit": "%"}]}
{"smiles": "CCSc1oc(-c2ccccc2)nc1[P+](c1ccccc1)(c1ccccc1)c1ccccc1", "values": [{"measurement": "growth", "setting": "[1]", "result": "6.09% (active)"}, {"measurement": "growth", "setting": "[2]", "result": "1.21% (active)"}, {"measurement": "growth", "setting": "[4]", "result": 12.4, "unit": "%"}, {"measurement": "growth", "setting": "[5]", "result": 15.2, "unit": "%"}, {"measurement": "growth", "setting": "[6]", "result": "-1.59% (active)"}, {"measurement": "growth", "setting": "[7]", "result": "-0.29% (active)"}, {"measurement": "growth", "setting": "[8]", "result": "-84.9% (active)"}, {"measurement": "growth", "setting": "[9]", "result": 29.8, "unit": "%"}]}
{"smiles": "N#CSCC1CC(O)(c2ccccc2)CC(c2ccc(F)cc2)O1", "note": "(centres undefined)", "values": [{"measurement": "growth", "setting": "[1]", "result": 16.5, "unit": "%"}, {"measurement": "growth", "setting": "[2]", "result": "-0.0912% (active)"}, {"measurement": "growth", "setting": "[4]", "result": 31.9, "unit": "%"}, {"measurement": "growth", "setting": "[5]", "result": "-51.2% (active)"}, {"measurement": "growth", "setting": "[6]", "result": 25.8, "unit": "%"}, {"measurement": "growth", "setting": "[10]", "result": 22.1, "unit": "%"}, {"measurement": "growth", "setting": "[7]", "result": 11.4, "unit": "%"}, {"measurement": "growth", "setting": "[8]", "result": "-46.8% (active)"}, {"measurement": "growth", "setting": "[9]", "result": 43.9, "unit": "%"}]}
